# Assay results: PubChem BioAssay (Tox21)
# “And” between values parts separate entries of the source, which are not always exact repeats. Equal values may be shown once. Values without a mark were called inactive. Inconclusive results are not listed. Where a call stands in place of a potency, no number is given. More than one record can exist for a structure, and the calls need not agree. The source made the active and inactive calls. Calls follow the shape of the dose curve; as a rule, active = well fitted curve in the direction sought with a large enough effect in the repeat runs; inconclusive = weak or mixed curves; inactive = no such curve, though single readings can be large; an effect the other way counts as inactive or inconclusive.
# What was measured:
# [1] = A CellTox Green Cytotoxicity Assay to monitor cytotoxicity in HEK293 cells - 40 hour (AID 1224871); also: nearly all actives have a fitted effect of over 45% in size
# Outline: (§1)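 Cytotoxicity was tracked continuously in HEK293 cells by a DNA-binding dye excluded from viable cells. Compounds were transferred in DMSO 5 h after seeding; fluorescence was recorded at intervals up to 40 h.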
# [2] = qHTS RealTime-Glo MT Cell Viability Assay in HEK293 cells - 16 hour (AID 1224872); also: top concentration of the series differs between compounds; nearly all actives have a fitted effect of over 50% in size
# Outline: (§2)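 Viability tracked continuously by luminescence as live cells reduce a prosubstrate for NanoLuc; HEK293 cells preincubated 5 h, compound-treated at 37 C, and read at 0, 8, 16, 24, 32 and 40 h.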
# [3] = qHTS RealTime-Glo MT Cell Viability Assay in HepG2 cells - 8 hour (AID 1224873); also: nearly all actives have a fitted effect of over 55% in size
# Outline: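 Real-time viability: cells seeded at 600 per well together with NanoLuc and cell-permeant prosubstrate, compounds added after 5 h incubation. Luminescence tracked at 0, 8, 16, 24, 32 and 40 h of exposure.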
# [4] = qHTS RealTime-Glo MT Cell Viability Assay in HEK293 cells - 40 hour (AID 1224874); conditions: RealTime-Glo luminescence; max response: active compounds read low; also: nearly all actives have a fitted effect of over 50% in size; also: potency is read from the fitted curve at half-maximal effect
# Outline: (§3)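 Nonlytic bioluminescent viability monitoring. HEK293 at 600 cells/well with reagent; 5 h settle; compound transfer by pintool; plates held at 37 C and read at set time points.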
# [5] = A CellTox Green Cytotoxicity Assay to monitor cytotoxicity in HEK293 cells - 24 hour (AID 1224875); also: series mostly up to about 77 µM; nearly all actives have a fitted effect of over 45% in size
# Outline: as §1
# [6] = A CellTox Green Cytotoxicity Assay to monitor cytotoxicity in HepG2 cells - 16 hour (AID 1224876); also: nearly all actives have a fitted effect of over 45% in size
# Outline: (§4)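 Real-time, homogeneous cytotoxicity readout: dead-cell DNA staining by CellTox Green in HepG2 monolayers, fluorescence measured at timed intervals up to 40 h of continuous compound exposure.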
# [7] = qHTS RealTime-Glo MT Cell Viability Assay in HepG2 cells - 32 hour (AID 1224877); also: nearly all actives have a fitted effect of over 55% in size
# Outline: (§5)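 Viability was tracked continuously by NanoLuc luminescence from prosubstrate reduced by living HepG2 cells, at successive time points over 40 h of compound exposure. Cells with reagent were preincubated 5 h at 37 °C before compound addition.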
# [8] = A CellTox Green Cytotoxicity Assay to monitor cytotoxicity in HepG2 cells - 24 hour (AID 1224878); also: nearly all actives have a fitted effect of over 45% in size
# Outline: as §4
# [9] = qHTS RealTime-Glo MT Cell Viability Assay in HEK293 cells - 0 hour (AID 1224880)
# Outline: as §3
# [10] = A CellTox Green Cytotoxicity Assay to monitor cytotoxicity in HEK293 cells - 32 hour (AID 1224881); also: nearly all actives have a fitted effect of over 40% in size
# Outline: as §1
# [11] = A CellTox Green Cytotoxicity Assay to monitor cytotoxicity in HepG2 cells - 0 hour (AID 1224882); also: nearly all actives have a fitted effect of over 35% in size
# Outline: as §4
# [12] = A CellTox Green Cytotoxicity Assay to monitor cytotoxicity in HepG2 cells - 32 hour (AID 1224883); also: nearly all actives have a fitted effect of over 50% in size
# Outline: as §4
# [13] = A CellTox Green Cytotoxicity Assay to monitor cytotoxicity in HEK293 cells - 8 hour (AID 1224884); also: nearly all actives have a fitted effect of over 35% in size
# Outline: as §1
# [14] = qHTS RealTime-Glo MT Cell Viability Assay in HepG2 cells - 16 hour (AID 1224885); also: nearly all actives have a fitted effect of over 50% in size
# Outline: as §5
# [15] = qHTS RealTime-Glo MT Cell Viability Assay in HEK293 cells - 24 hour (AID 1224886)
# Outline: as §2
# [16] = qHTS RealTime-Glo MT Cell Viability Assay in HEK293 cells - 8 hour (AID 1224887)
# Outline: as §3
# [17] = qHTS RealTime-Glo MT Cell Viability Assay in HepG2 cells - 0 hour (AID 1224889); also: nearly all actives have a fitted effect of over 50% in size; also: potency is read from the fitted curve at half-maximal effect
# Outline: as §5
# [18] = A CellTox Green Cytotoxicity Assay to monitor cytotoxicity in HepG2 cells - 8 hour (AID 1224890); also: nearly all actives have a fitted effect of over 45% in size
# Outline: as §4
# [19] = A CellTox Green Cytotoxicity Assay to monitor cytotoxicity in HepG2 cells - 40 hour (AID 1224879); also: nearly all actives have a fitted effect of over 40% in size
# Outline: as §4
# [20] = A CellTox Green Cytotoxicity Assay to monitor cytotoxicity in HEK293 cells - 16 hour (AID 1224888); also: nearly all actives have a fitted effect of over 35% in size
# Outline: as §1
smiles,measurement,setting,value
CC(C)=CCC/C(C)=C/CO,Potency,[1],inactive
same,Potency,[2],inactive
same,outcome,[3],inactive
same,max response,[4],7.58% and 13.8% and -0.309%
same,Potency,[5],inactive
same,Potency,[6],inactive
same,outcome,[7],inactive
same,Potency,[8],inactive
same,Potency,[9],inactive
same,Potency,[10],inactive
same,Potency,[11],inactive
same,Potency,[12],inactive
same,Potency,[13],inactive
same,Potency,[14],inactive
same,Potency,[15],inactive
same,Potency,[16],inactive
same,Potency,[17],inactive
same,Potency,[18],inactive
NC(=O)N1c2ccccc2C=Cc2ccccc21,Potency,[1],inactive
same,Potency,[2],inactive
same,outcome,[3],inactive
same,Potency,[4],34.5 µM (active)
same,max response,[4],-19.3% and 0.148%
same,Potency,[5],inactive
same,Potency,[6],inactive
same,Potency,[8],inactive
same,Potency,[19],inactive
same,Potency,[9],inactive
same,Potency,[10],inactive
same,Potency,[11],inactive
same,Potency,[12],inactive
same,Potency,[13],inactive
same,Potency,[14],inactive
same,Potency,[15],inactive
same,Potency,[16],inactive
same,Potency,[20],inactive
same,Potency,[17],inactive
same,Potency,[18],inactive
CC1=C(/C=C/C(C)=C/C=C/C(C)=C/C(=O)O)C(C)(C)CCC1,Potency,[1],inactive
same,Potency,[2],inactive
same,outcome,[3],inactive
same,max response,[4],-20% and -18.8% and -12.7%
same,Potency,[5],inactive
same,Potency,[6],inactive
same,outcome,[7],inactive
same,Potency,[8],inactive
same,Potency,[19],inactive
same,Potency,[9],inactive
same,Potency,[10],inactive
same,Potency,[11],inactive
same,Potency,[12],inactive
same,Potency,[13],inactive
same,Potency,[14],inactive
same,Potency,[15],inactive
same,Potency,[16],inactive
same,Potency,[20],inactive
same,Potency,[17],inactive
same,Potency,[18],inactive
NC(=O)N/N=C/c1ccc([N+](=O)[O-])o1,Potency,[1],inactive
same,Potency,[2],inactive
same,outcome,[3],inactive
same,max response,[4],-0.165%
same,Potency,[5],inactive
same,Potency,[6],inactive
same,outcome,[7],inactive
same,Potency,[8],inactive
same,Potency,[19],inactive
same,Potency,[9],inactive
same,Potency,[10],inactive
same,Potency,[11],inactive
same,Potency,[12],inactive
same,Potency,[13],inactive
same,Potency,[14],inactive
same,Potency,[15],inactive
same,Potency,[16],inactive
same,Potency,[20],inactive
same,Potency,[17],inactive
same,Potency,[18],inactive
C[C@]12C=CC(=O)C=C1CC[C@@H]1[C@@H]2C(=O)C[C@@]2(C)[C@H]1CC[C@]2(O)C(=O)CO,Potency,[1],inactive
same,Potency,[2],inactive
same,outcome,[3],inactive
same,max response,[4],-10.3% and 0.237% and 8.61%
same,Potency,[5],inactive
same,Potency,[6],inactive
same,outcome,[7],inactive
same,Potency,[8],inactive
same,Potency,[19],inactive
same,Potency,[9],inactive
same,Potency,[10],inactive
same,Potency,[11],inactive
same,Potency,[12],inactive
same,Potency,[13],inactive
same,Potency,[14],inactive
same,Potency,[15],inactive
same,Potency,[16],inactive
same,Potency,[20],inactive
same,Potency,[17],22 µM (active) and 17.4 µM (active)
same,Potency,[18],inactive
